Laboratory results as given in PubChem BioAssay (NCATS).
Results filed as inconclusive are left out. The source made the active and inactive calls. Calls follow the shape of the dose curve; as a rule, active = well fitted curve in the direction sought with a large enough effect; inconclusive = small, poorly fitted or top-dose-only effect, or another doubt; inactive = no such curve, though single readings can be large; an effect the other way counts as inactive or inconclusive.

assay: Cell Viability - LYMP2-005 (AID 967); settings: LYMP2-005 lymphoblastoid cell viability; series mostly up to 92.2 µM; activity change, negative = viability loss: at the top concentration;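 also: plate controls were DMSO only for no effect and 92 µM tetraoctylammonium bromide control for full effect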
How it was run: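 CellTiter-Glo luminescence (cellular ATP) read-out; LYMP2-005 lymphoblastoid cells, 2500/well, 5 h pre-incubation, then 24 h compound exposure at 37 C in complete medium. Tetraoctylammonium bromide positive control; AC50 by standard Hill fit.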

Row | Structure (SMILES) | activity change, negative = viability loss
1 | CC/C(C)=N/O | 8.09% (inactive)
2 | Nc1c(Cl)cc(Cl)cc1Cl | 0.53% (inactive)
3 | OC/C(Br)=C(\Br)CO | 6.98% (inactive)
4 | CCC=O | 6.57% (inactive)
5 | CC(=O)OC(C)C | 7.27% (inactive)
6 | C=CCn1c(=O)n(CC=C)c(=O)n(CC=C)c1=O | 20.9% (inactive)
7 | CCOC(=O)C(C)C(C)=O (configuration not stated) | 2.93% (inactive)
8 | Oc1cccc(Nc2ccccc2)c1 | 23.9% (inactive)
9 | C1CCC2OC2C1 (configuration not stated) | 9.15% (inactive)
10 | Nc1ccc([N+](=O)[O-])c(N)c1 | 10.5% (inactive)
11 | CSc1ccc(C=O)cc1 | 6.82% (inactive)
12 | O=C(Cl)c1ccccc1[N+](=O)[O-] | 19.7% (inactive)
13 | Nc1cccc([N+](=O)[O-])c1 | -3.22% (inactive)
14 | CCOCCOCC | 14.5% (inactive)
15 | C=CC(=O)NC(C)C | 15.5% (inactive)
16 | O=[N+]([O-])c1cccc(Cl)c1 | -6.88% (inactive)
17 | CCC(C)(C)C(=O)O | 4.22% (inactive)

Row | Structure (SMILES) | activity change, negative = viability loss
18 | C/C(C=O)=C/c1ccccc1 | 15.5% (inactive)
19 | CC(C)(O)C(=O)O | 14.5% (inactive)
20 | CC(=O)OCCC(C)C | 11% (inactive)
21 | CCC(C)(C)C | -42.1% (inactive)
22 | CCOc1cccc(N)c1 | 6.29% (inactive)
23 | O=C1OC(=O)c2cc([N+](=O)[O-])ccc21 | 4.78% (inactive)
24 | COC(=O)CCCC(=O)OC | -4.05% (inactive)
25 | NC=O | 12.9% (inactive)
26 | O=C(Cl)c1cccc([N+](=O)[O-])c1 | 15.7% (inactive)
27 | CC(=O)CCc1ccccc1 | 8.33% (inactive)
28 | C=CCCCCCCC=C | 7.52% (inactive)
29 | Nc1cc([N+](=O)[O-])ccc1C(=O)O | -12.6% (inactive)
30 | Nc1cccc(O)c1 | -5.92% (inactive)
31 | CCOCCO | -1.27% (inactive)
32 | O=C(Cl)c1c(Cl)cccc1Cl | 7.33% (inactive)
33 | ICCc1ccccc1 | -5.96% (inactive)

assay: Cell Viability - LYMP2-009 (AID 968); settings: LYMP2-009 lymphoblastoid cell viability; series mostly up to 92.2 µM; activity change, negative = viability loss: at the top concentration;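 also: 0% = DMSO alone and the full-kill end = tetraoctylammonium bromide at 92 µM; nearly all actives have a fitted effect of over 55% in size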

Row | Structure (SMILES) | activity change, negative = viability loss
34 | CC/C(C)=N/O | -1.47% (inactive)
35 | Nc1c(Cl)cc(Cl)cc1Cl | -1.96% (inactive)
36 | Nc1ccc(Cl)cc1[N+](=O)[O-] | -3.1% (inactive)
37 | OC/C(Br)=C(\Br)CO | -6.74% (inactive)
38 | CCC=O | 2.58% (inactive)
39 | CC(=O)OC(C)C | -3.36% (inactive)
40 | C=CCn1c(=O)n(CC=C)c(=O)n(CC=C)c1=O | -3.23% (inactive)
41 | CCCCCCCCCCCCOCC1CO1 (configuration not stated) | -5.12% (inactive)
42 | Oc1cccc(Nc2ccccc2)c1 | -16.4% (inactive)
43 | C1CCC2OC2C1 (configuration not stated) | -1.43% (inactive)
44 | Nc1ccc([N+](=O)[O-])c(N)c1 | -7.62% (inactive)
45 | CSc1ccc(C=O)cc1 | -12% (inactive)
46 | O=C(Cl)c1ccccc1[N+](=O)[O-] | -0.884% (inactive)
47 | Nc1cccc([N+](=O)[O-])c1 | -3.53% (inactive)
48 | CCOCCOCC | -3.68% (inactive)
49 | C=CC(=O)NC(C)C | 0.21% (inactive)
50 | O=[N+]([O-])c1cccc(Cl)c1 | -5.25% (inactive)

Row | Structure (SMILES) | activity change, negative = viability loss
51 | C/C(C=O)=C/c1ccccc1 | -10.3% (inactive)
52 | CC(C)(O)C(=O)O | -14.8% (inactive)
53 | CCC(C)(C)C | -2.34% (inactive)
54 | CC(C)CO | -10.2% (inactive)
55 | CCOc1cccc(N)c1 | -13.3% (inactive)
56 | O=C1OC(=O)c2cc([N+](=O)[O-])ccc21 | -0.191% (inactive)
57 | NC=O | -3.78% (inactive)
58 | O=C(Cl)c1cccc([N+](=O)[O-])c1 | 0.721% (inactive)
59 | Cc1ccc2oc(=O)ccc2c1 | -8.19% (inactive)
60 | CC(=O)CCc1ccccc1 | -8.78% (inactive)
61 | O=C(O)CNC(=O)c1ccc(CO)o1 | -6.56% (inactive)
62 | Clc1ccccn1 | -6.18% (inactive)
63 | Nc1cccc(O)c1 | -4.42% (inactive)
64 | CCOCCO | -7.01% (inactive)
65 | O=C(Cl)c1c(Cl)cccc1Cl | -4.84% (inactive)
66 | ICCc1ccccc1 | -20% (inactive)

assay: Cell Viability - LYMP2-011 (AID 969); settings: LYMP2-011 lymphoblastoid cells viability; series mostly up to 92.2 µM; viability change, negative = cytotoxic: at the top concentration;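 also: 0% = DMSO only and full inhibition = 92 µM tetraoctylammonium bromide; nearly all actives have a fitted effect of over 60% in size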
How it was run: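 In this qHTS cytotoxicity format, compounds are tested across concentrations on human lymphoblastoid cells in complete medium for 24 hours at 37 C. Viability is taken as cellular ATP measured by luciferase luminescence.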

Row | Structure (SMILES) | viability change, negative = cytotoxic
67 | CC/C(C)=N/O | -1.51% (inactive)
68 | Nc1c(Cl)cc(Cl)cc1Cl | -0.294% (inactive)
69 | Nc1ccc(Cl)cc1[N+](=O)[O-] | 0.196% (inactive)
70 | OC/C(Br)=C(\Br)CO | -7.24% (inactive)
71 | CCC=O | -5.72% (inactive)
72 | CC(=O)OC(C)C | 1.72% (inactive)
73 | C=CCn1c(=O)n(CC=C)c(=O)n(CC=C)c1=O | 0.357% (inactive)
74 | CCCCCCCCCCCCOCC1CO1 (configuration not stated) | -4.14% (inactive)
75 | Oc1cccc(Nc2ccccc2)c1 | -3.09% (inactive)
76 | Nc1ccc([N+](=O)[O-])c(N)c1 | -6.38% (inactive)
77 | CSc1ccc(C=O)cc1 | 2.11% (inactive)
78 | O=C(Cl)c1ccccc1[N+](=O)[O-] | 0.0808% (inactive)
79 | Nc1cccc([N+](=O)[O-])c1 | 3.53% (inactive)
80 | CCOCCOCC | -5.63% (inactive)
81 | O=[N+]([O-])c1cccc(Cl)c1 | 4.37% (inactive)
82 | CCC(C)(C)C(=O)O | -2.58% (inactive)

Row | Structure (SMILES) | viability change, negative = cytotoxic
83 | C/C(C=O)=C/c1ccccc1 | -6.89% (inactive)
84 | CC(C)(O)C(=O)O | -0.857% (inactive)
85 | CC(=O)OCCC(C)C | 3.56% (inactive)
86 | CCC(C)(C)C | -0.514% (inactive)
87 | CCOc1cccc(N)c1 | 1.63% (inactive)
88 | O=C1OC(=O)c2cc([N+](=O)[O-])ccc21 | -3.09% (inactive)
89 | NC=O | 2.45% (inactive)
90 | Cc1ccc2oc(=O)ccc2c1 | -2.13% (inactive)
91 | CC(=O)CCc1ccccc1 | -0.711% (inactive)
92 | C=CCCCCCCC=C | -11.3% (inactive)
93 | O=C(O)CNC(=O)c1ccc(CO)o1 | 0.661% (inactive)
94 | Clc1ccccn1 | -4.63% (inactive)
95 | Nc1cc([N+](=O)[O-])ccc1C(=O)O | 0.93% (inactive)
96 | Nc1cccc(O)c1 | -2.58% (inactive)
97 | O=C(Cl)c1c(Cl)cccc1Cl | -1.91% (inactive)
98 | ICCc1ccccc1 | -9.07% (inactive)

assay: Cell Viability - LYMP2-013 (AID 970); settings: LYMP2-013 lymphoblastoid cells viability; series mostly up to 92.2 µM; activity change, negative = cytotoxic: at the top concentration;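 also: 0% = DMSO only and full inhibition = tetraoctylammonium bromide control; nearly all actives have a fitted effect of over 55% in size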
How it was run: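 Cytotoxicity is scored as a concentration-dependent drop in intracellular ATP in human lymphoblastoid cells after 24 hr compound exposure at 37 C. ATP is quantified by luciferase luminescence, and AC50 values come from Hill-equation modeling.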

Row | Structure (SMILES) | activity change, negative = cytotoxic
99 | CC/C(C)=N/O | -3.55% (inactive)
100 | Nc1ccc(Cl)cc1[N+](=O)[O-] | 0.711% (inactive)
101 | OC/C(Br)=C(\Br)CO | 1.66% (inactive)
102 | CCC=O | -3.1% (inactive)
103 | CC(=O)OC(C)C | -7.6% (inactive)
104 | C=CCn1c(=O)n(CC=C)c(=O)n(CC=C)c1=O | 0.906% (inactive)
105 | CCCCCCCCCCCCOCC1CO1 (configuration not stated) | -4.32% (inactive)
106 | CCOC(=O)C(C)C(C)=O (configuration not stated) | -4.17% (inactive)
107 | C1CCC2OC2C1 (configuration not stated) | -1.43% (inactive)
108 | Nc1ccc([N+](=O)[O-])c(N)c1 | -3.56% (inactive)
109 | CSc1ccc(C=O)cc1 | -0.202% (inactive)
110 | O=C(Cl)c1ccccc1[N+](=O)[O-] | -3.74% (inactive)
111 | CCOCCOCC | -7.69% (inactive)
112 | C=CC(=O)NC(C)C | -1.55% (inactive)
113 | O=[N+]([O-])c1cccc(Cl)c1 | 4.71% (inactive)
114 | CCC(C)(C)C(=O)O | 0.177% (inactive)
115 | C/C(C=O)=C/c1ccccc1 | -3.95% (inactive)

Row | Structure (SMILES) | activity change, negative = cytotoxic
116 | CC(C)(O)C(=O)O | -7.5% (inactive)
117 | CC(=O)OCCC(C)C | 3.85% (inactive)
118 | CCC(C)(C)C | 0.785% (inactive)
119 | CC(C)CO | -3.29% (inactive)
120 | CCOc1cccc(N)c1 | -1.59% (inactive)
121 | O=C1OC(=O)c2cc([N+](=O)[O-])ccc21 | 0.623% (inactive)
122 | COC(=O)CCCC(=O)OC | -1.7% (inactive)
123 | NC=O | -4.37% (inactive)
124 | Cc1ccc2oc(=O)ccc2c1 | -1.93% (inactive)
125 | CC(=O)CCc1ccccc1 | -0.592% (inactive)
126 | C=CCCCCCCC=C | 0.991% (inactive)
127 | O=C(O)CNC(=O)c1ccc(CO)o1 | -3.13% (inactive)
128 | Clc1ccccn1 | -6.34% (inactive)
129 | Nc1cc([N+](=O)[O-])ccc1C(=O)O | -5.59% (inactive)
130 | Nc1cccc(O)c1 | -4.53% (inactive)
131 | O=C(Cl)c1c(Cl)cccc1Cl | -2.17% (inactive)
132 | ICCc1ccccc1 | -18.4% (inactive)
